Assay results reported in PubChem BioAssay (EPA / NIEHS).
Several values for one entry are separate records, joined by “and”; a condition that tells them apart may be missing. Equal values may be shown once. Records with an inconclusive call do not appear. Where a structure was tested more than once in an assay, its records may differ in their call. Activity calls are given as the source filed them. Rule for the calls, unless noted: active = hit-call score of the fitted dose curve at least 0.9, where 1 is the maximum; inactive = score below 0.9.

How the values were obtained:
[1] = BSK_4H_Eotaxin3: BioMAP Diversity Plus: 4H Assay for Eotaxin 3 Biomarker Activity (AID 2283000); settings: primary human endothelial cells (HUVEC); actives raise or lower the signal
How it was run: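 Human umbilical vein endothelial cells (BSK_4H system) dosed with test chemical; Eotaxin-3 (CCL26) measured by ELISA 24 h after dosing. Bidirectional curve fitting relative to DMSO negative control as baseline.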

[2] = target: human Peroxisome Proliferator-activated Receptor alpha (PPARa), PPARA (gene 5465) (UniProt Q07869); experiment: ATG_PPARa_TRANS: Attagene TRANS-FACTORIAL HepG2 Assay for human Peroxisome Proliferator-activated Receptor alpha (PPARa) (AID 2283001; active = hit-call score of the fitted dose curve at least 0.9, where 1 is the maximum;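 for AC50: potency for gain of reporter signal over DMSO so agonist or activator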)
How it was run: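 HepG2 cells transiently transfected with multiplexed GAL4-UAS reporter units and chimeric NR-Gal4 constructs were dosed for 24 h. Reporter mRNA was measured by RT-PCR with fluorescent labelling and capillary electrophoresis; gain of signal fitted against DMSO.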

[3] = target: human Peroxisome Proliferator-activated Receptor delta (PPARd), PPARD (gene 5467) (UniProt Q03181); experiment: ATG_PPARd_TRANS: Attagene TRANS-FACTORIAL HepG2 Assay for human Peroxisome Proliferator-activated Receptor delta (PPARd) (AID 2283002; active = hit-call score of the fitted dose curve at least 0.9, where 1 is the maximum)
How it was run: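 Multiplexed trans-activation format: HepG2 liver cells expressing exogenous NR-Gal4 chimeras and GAL4-UAS reporters were exposed for 24 h. Reporter mRNA was detected by RT-PCR with capillary electrophoresis fluorescence; activity fitted as gain of signal relative to DMSO.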

[4] = read-out: Intercellular Adhesion Molecule 1 (ICAM1), ICAM1 (gene 3383); experiment: BSK_3C_ICAM1: BioMAP Diversity Plus: 3C Assay for Intercellular Adhesion Molecule 1 (ICAM1) Biomarker Activity (AID 2283003); settings: primary human endothelial cells (HUVEC); actives raise or lower the signal
How it was run: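 Primary human umbilical vein endothelial cells in the BioMAP 3C system were exposed to chemicals for 24 h, then ICAM-1 was quantified by ELISA. Activity was fitted bidirectionally against the DMSO negative control baseline.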

[5] = BSK_3C_Proliferation: Cell Proliferation Assessment in the BioMAP Diversity Plus: 3C Assay (AID 2283006); settings: primary human endothelial cells (HUVEC);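 for AC50: potency may reflect either rise or fall in cell number versus DMSO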
How it was run: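 Human umbilical vein endothelial cells were grown sub-confluent and exposed to chemical for 48 h, then fixed with 10% TCA and stained with 0.1% sulforhodamine B; absorbance at 560 nm gave relative cell number, fitted bidirectionally against DMSO baseline.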

[6] = target: Peroxisome proliferator-activated receptor gamma (Homo sapiens) (UniProt P37231); experiment: ATG_PPARg_TRANS: Attagene TRANS-FACTORIAL HepG2 Assay for human Peroxisome Proliferator-activated Receptor-gamma (PPARg) (AID 2283007; active = hit-call score of the fitted dose curve at least 0.9, where 1 is the maximum)
How it was run: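 Multiplexed reporter transcription units in HepG2, 24 h dosing, reporter transcripts quantified by fluorescent RT-PCR and capillary electrophoresis. Increase over DMSO scored.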

[7] = target: Nuclear receptor subfamily 1 group I member 2 (Homo sapiens) (UniProt O75469); experiment: ATG_PXR_TRANS: Attagene TRANS-FACTORIAL HepG2 Assay for human Pregnane X Receptor (PXR) (AID 2283008; active = hit-call score of the fitted dose curve at least 0.9, where 1 is the maximum)
How it was run: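 HepG2 cells transiently transfected with multiple reporter units, here a PXR-GAL4 chimera driving a GAL4-UAS reporter; 24 h compound exposure. Reporter mRNA measured by RT-PCR, FAM labelling and capillary electrophoresis; gain of signal fitted against DMSO baseline.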

[8] = target: human Retinoic Acid Receptor gamma (RARg), RARG (gene 5916) (UniProt P13631); experiment: ATG_RARg_TRANS: Attagene TRANS-FACTORIAL HepG2 Assay for human Retinoic Acid Receptor gamma (RARg) (AID 2283009; active = hit-call score of the fitted dose curve at least 0.9, where 1 is the maximum)
How it was run: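 HepG2 cells transiently transfected with multiplexed reporter units expressing chimeric RARg-GAL4 and GAL4-UAS-driven reporters; 24 h compound exposure. Reporter mRNA quantified by RT-PCR with fluorescent labelling and capillary electrophoresis; gain-of-signal fitted relative to DMSO baseline.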

[9] = target: Retinoic acid receptor RXR-alpha (Homo sapiens) (UniProt P19793); experiment: ATG_RXRa_TRANS: Attagene TRANS-FACTORIAL HepG2 Assay for human Retinoid X Receptor alpha (RXRa) (AID 2283012; active = hit-call score of the fitted dose curve at least 0.9, where 1 is the maximum)
How it was run: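 HepG2 cells transiently transfected with multiplexed GAL4-UAS reporter units and chimeric NR-GAL4 fusions, dosed 24 h. Reporter mRNA measured by RT-PCR, FAM labelling, HpaI digestion and capillary electrophoresis; gain-of-signal fitted relative to DMSO baseline.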

[10] = target: human Retinoid X Receptor beta (RXRb), RXRB (gene 6257) (UniProt P28702); experiment: ATG_RXRb_TRANS: Attagene TRANS-FACTORIAL HepG2 Assay for human Retinoid X Receptor beta (RXRb) (AID 2283013; active = hit-call score of the fitted dose curve at least 0.9, where 1 is the maximum)
How it was run: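 HepG2 cells transiently transfected with multiplexed reporter units driven by GAL4-UAS and exogenous chimeric NR-Gal4 proteins; treated 24 h. Reporter mRNA measured by RT-PCR, 6-FAM labelling and capillary electrophoresis; gain-of-signal fitted versus DMSO baseline.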

[11] = read-out: E-selectin (Homo sapiens) (UniProt P16581); experiment: BSK_3C_Eselectin: BioMAP Diversity Plus: 3C Assay for Eselectin Biomarker Activity (AID 2283015); settings: primary human endothelial cells (HUVEC); actives raise or lower the signal
How it was run: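 E-selectin ELISA readout, fitted bidirectionally relative to DMSO, taken 24 h post-dosing in HUVEC cultures of the 3C system. Overt cytotoxicity tracked with sulforhodamine B staining of parallel wells.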

[12] = read-out: Interleukin-1 alpha (IL1a), IL1A (gene 3552); experiment: BSK_BE3C_IL1a: BioMAP Diversity Plus: BE3C Assay for Interleukin-1 alpha (IL1a) Biomarker Activity (AID 2283016); settings: primary human bronchial epithelial cells; actives raise or lower the signal
How it was run: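 Human primary bronchial epithelial cells (BE3C system) were dosed with compound and IL-1a measured by ELISA 24 h later. Activity was fitted bidirectionally against DMSO baseline; cytotoxicity was tracked in parallel cultures by SRB total-protein staining.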

[13] = read-out: Monocyte Chemoattractant Protein-1 (MCP1), CCL2 (gene 6347); experiment: BSK_3C_MCP1: BioMAP Diversity Plus: 3C Assay for Monocyte Chemoattractant Protein-1 (MCP1) Biomarker Activity (AID 2283017); settings: primary human endothelial cells (HUVEC); actives raise or lower the signal
How it was run: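 MCP-1 was measured by ELISA 24 h after dosing in primary HUVEC 3C cultures and fitted in both directions relative to DMSO; cytotoxicity was checked by SRB total-protein staining in parallel wells.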

[14] = read-out: Monocyte Chemoattractant Protein-1 (MCP1), CCL2 (gene 6347); experiment: BSK_4H_MCP1: BioMAP Diversity Plus: 4H Assay for Monocyte Chemoattractant Protein-1 (MCP1) Biomarker Activity (AID 2283018); settings: primary human endothelial cells (HUVEC); actives raise or lower the signal
How it was run: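 Human umbilical vein endothelial cells (4H system) dosed with chemical; MCP-1 measured by ELISA 24 h after dosing. Bidirectional curve fitting against DMSO negative control as baseline; parallel SRB total-protein staining tracks overt cytotoxicity.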

[15] = read-out: Human Leukocyte Antigen - DR isotype (HLADR), HLA-DRA (gene 3122); experiment: BSK_3C_HLADR: BioMAP Diversity Plus: 3C Assay for Human Leukocyte Antigen - DR isotype (HLADR) Biomarker Activity (AID 2283019); settings: primary human endothelial cells (HUVEC); actives raise or lower the signal
How it was run: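 Bidirectional fitting against DMSO was applied to the HLA-DR ELISA signal from human umbilical vein endothelial cells, 24 h post-dose. Cytotoxicity came from parallel SRB total-protein staining; 3C proliferation was counted by SRB at 48 h.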

[16] = target: human RAR-related Orphan Receptor beta (RORb), RORB (gene 6096) (UniProt Q92753); experiment: ATG_RORb_TRANS: Attagene TRANS-FACTORIAL HepG2 Assay for human RAR-related Orphan Receptor beta (RORb) (AID 2283010; active = hit-call score of the fitted dose curve at least 0.9, where 1 is the maximum)
How it was run: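 HepG2 cells were transiently transfected with multiplexed GAL4-UAS reporter units expressing chimeric nuclear receptor–GAL4 proteins, then dosed for 24 h. Reporter mRNA was quantified by RT-PCR with fluorescent labelling and capillary electrophoresis; gain of signal was fitted relative to DMSO.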

[17] = target: human RAR-related Orphan Receptor gamma (RORg), RORC (gene 6097) (UniProt P51449); experiment: ATG_RORg_TRANS: Attagene TRANS-FACTORIAL HepG2 Assay for human RAR-related Orphan Receptor gamma (RORg) (AID 2283011; active = hit-call score of the fitted dose curve at least 0.9, where 1 is the maximum)
How it was run: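 Reporter transcripts from a transfected RORg-GAL4 chimera in HepG2 cells were quantified 24 h after dosing by RT-PCR, 6-FAM labelling, HpaI digestion and capillary electrophoresis; increases over DMSO baseline were fitted.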

[18] = target: human Retinoic Acid Receptor beta (RARb), RARB (gene 5915) (UniProt P10826); experiment: ATG_RARb_TRANS: Attagene TRANS-FACTORIAL HepG2 Assay for human Retinoic Acid Receptor beta (AID 2283004; active = hit-call score of the fitted dose curve at least 0.9, where 1 is the maximum)
How it was run: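 Induction of reporter mRNA from a chimeric RARb-Gal4 construct was measured by RT-PCR, FAM labelling, HpaI digestion and capillary electrophoresis. Measurements followed 24 h compound treatment of transiently transfected human HepG2 liver cells, with DMSO as baseline.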

[19] = target: Retinoic acid receptor alpha (Homo sapiens) (UniProt P10276); experiment: ATG_RARa_TRANS: Attagene TRANS-FACTORIAL HepG2 Assay for human Retinoic Acid Receptor alpha (RARa) (AID 2283005; active = hit-call score of the fitted dose curve at least 0.9, where 1 is the maximum)
How it was run: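 HepG2 cells transiently transfected with multiple reporter units expressing chimeric RARα-GAL4 fusion, with GAL4-UAS-driven reporters. After 24 h compound exposure, reporter mRNA induction quantified by RT-PCR and capillary electrophoresis with fluorescent labeling; gain-of-signal fitted relative to DMSO control.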

[20] = target: human Thyroid Receptor alpha (THRa1), THRA (gene 7067) (UniProt P10827); experiment: ATG_THRa1_TRANS: Attagene TRANS-FACTORIAL HepG2 Assay for human Thyroid Receptor alpha (THRa1) (AID 2283014; active = hit-call score of the fitted dose curve at least 0.9, where 1 is the maximum)
How it was run: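 Transcripts from GAL4-UAS-driven reporters, measured after 24 h compound exposure by RT-PCR plus capillary electrophoresis of 6-FAM-labeled fragments, were fitted for gain of signal relative to DMSO. Cells: transiently transfected HepG2 expressing NR-Gal4 chimeras.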

Measured: AC50

human RAR-related Orphan Receptor beta (RORb), RORB (gene 6096), sequence (Q92753 whole entry, looked up, the tested form may be a part): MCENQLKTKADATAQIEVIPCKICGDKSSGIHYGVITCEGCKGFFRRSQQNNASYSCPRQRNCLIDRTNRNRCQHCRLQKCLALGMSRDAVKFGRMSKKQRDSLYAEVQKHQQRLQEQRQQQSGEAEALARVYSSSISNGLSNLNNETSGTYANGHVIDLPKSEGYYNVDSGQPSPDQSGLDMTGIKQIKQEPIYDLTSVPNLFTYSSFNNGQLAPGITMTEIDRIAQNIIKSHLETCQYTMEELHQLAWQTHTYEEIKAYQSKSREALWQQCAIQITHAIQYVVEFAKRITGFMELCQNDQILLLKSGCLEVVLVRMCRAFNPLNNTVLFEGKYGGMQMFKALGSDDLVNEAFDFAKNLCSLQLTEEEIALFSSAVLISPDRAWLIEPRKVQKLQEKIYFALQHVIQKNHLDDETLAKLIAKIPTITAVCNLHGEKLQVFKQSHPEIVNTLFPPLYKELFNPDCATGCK
human Retinoid X Receptor beta (RXRb), RXRB (gene 6257), sequence (P28702 whole entry, looked up, the tested form may be a part): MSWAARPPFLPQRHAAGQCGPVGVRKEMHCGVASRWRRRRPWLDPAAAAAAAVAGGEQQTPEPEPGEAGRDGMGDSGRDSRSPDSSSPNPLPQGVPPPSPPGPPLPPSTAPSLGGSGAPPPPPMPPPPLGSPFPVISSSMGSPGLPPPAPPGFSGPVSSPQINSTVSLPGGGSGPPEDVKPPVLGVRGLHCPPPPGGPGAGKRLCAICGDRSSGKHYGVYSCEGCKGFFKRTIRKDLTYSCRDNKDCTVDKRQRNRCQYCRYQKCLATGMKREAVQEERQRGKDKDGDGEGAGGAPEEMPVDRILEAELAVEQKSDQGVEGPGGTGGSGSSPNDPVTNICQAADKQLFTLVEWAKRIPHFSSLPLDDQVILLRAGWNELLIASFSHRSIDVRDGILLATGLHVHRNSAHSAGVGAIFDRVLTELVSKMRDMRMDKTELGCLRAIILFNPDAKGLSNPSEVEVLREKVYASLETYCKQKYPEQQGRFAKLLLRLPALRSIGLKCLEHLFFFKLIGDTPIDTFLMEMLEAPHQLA
human Peroxisome Proliferator-activated Receptor alpha (PPARa), PPARA (gene 5465), sequence (Q07869 whole entry, looked up, the tested form may be a part): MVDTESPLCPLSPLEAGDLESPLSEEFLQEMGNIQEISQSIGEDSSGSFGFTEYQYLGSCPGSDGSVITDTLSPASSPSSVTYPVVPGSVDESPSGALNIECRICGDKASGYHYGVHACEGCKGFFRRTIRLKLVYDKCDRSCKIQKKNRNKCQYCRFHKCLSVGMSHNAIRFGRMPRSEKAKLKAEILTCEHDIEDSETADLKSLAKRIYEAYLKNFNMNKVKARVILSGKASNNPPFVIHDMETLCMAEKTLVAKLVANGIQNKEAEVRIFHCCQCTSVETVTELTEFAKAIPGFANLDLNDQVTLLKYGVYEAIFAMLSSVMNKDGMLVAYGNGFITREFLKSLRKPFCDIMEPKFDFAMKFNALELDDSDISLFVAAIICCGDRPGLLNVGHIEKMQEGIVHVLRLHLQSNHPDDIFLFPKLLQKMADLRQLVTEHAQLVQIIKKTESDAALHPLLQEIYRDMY
Nuclear receptor subfamily 1 group I member 2 (Homo sapiens), sequence (O75469 whole entry, looked up, the tested form may be a part): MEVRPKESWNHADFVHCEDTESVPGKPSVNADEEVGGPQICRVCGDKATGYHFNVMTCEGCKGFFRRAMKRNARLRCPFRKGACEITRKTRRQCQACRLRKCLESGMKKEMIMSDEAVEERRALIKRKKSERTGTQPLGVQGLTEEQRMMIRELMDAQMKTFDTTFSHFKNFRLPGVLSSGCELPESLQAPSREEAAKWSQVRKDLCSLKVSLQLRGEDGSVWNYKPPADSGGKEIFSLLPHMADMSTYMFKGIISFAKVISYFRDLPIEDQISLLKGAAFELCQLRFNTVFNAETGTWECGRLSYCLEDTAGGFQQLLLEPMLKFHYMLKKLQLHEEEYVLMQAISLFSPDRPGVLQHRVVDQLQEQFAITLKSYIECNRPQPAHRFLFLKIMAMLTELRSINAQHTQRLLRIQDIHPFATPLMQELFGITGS
human RAR-related Orphan Receptor gamma (RORg), RORC (gene 6097), sequence (P51449 whole entry, looked up, the tested form may be a part): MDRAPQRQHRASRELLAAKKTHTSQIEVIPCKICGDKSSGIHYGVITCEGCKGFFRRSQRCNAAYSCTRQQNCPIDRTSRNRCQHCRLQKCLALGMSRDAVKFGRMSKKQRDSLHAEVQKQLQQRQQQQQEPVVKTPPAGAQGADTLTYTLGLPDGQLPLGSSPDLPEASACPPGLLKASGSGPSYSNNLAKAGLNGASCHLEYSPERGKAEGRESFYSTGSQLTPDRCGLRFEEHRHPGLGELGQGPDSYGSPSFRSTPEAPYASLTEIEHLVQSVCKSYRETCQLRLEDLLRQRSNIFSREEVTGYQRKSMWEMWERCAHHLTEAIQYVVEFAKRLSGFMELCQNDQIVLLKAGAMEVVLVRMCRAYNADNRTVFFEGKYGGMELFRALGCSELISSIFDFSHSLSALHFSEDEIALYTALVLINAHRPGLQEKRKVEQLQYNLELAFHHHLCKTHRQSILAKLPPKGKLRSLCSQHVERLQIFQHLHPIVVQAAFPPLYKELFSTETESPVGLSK
E-selectin (Homo sapiens), sequence (P16581 whole entry, looked up): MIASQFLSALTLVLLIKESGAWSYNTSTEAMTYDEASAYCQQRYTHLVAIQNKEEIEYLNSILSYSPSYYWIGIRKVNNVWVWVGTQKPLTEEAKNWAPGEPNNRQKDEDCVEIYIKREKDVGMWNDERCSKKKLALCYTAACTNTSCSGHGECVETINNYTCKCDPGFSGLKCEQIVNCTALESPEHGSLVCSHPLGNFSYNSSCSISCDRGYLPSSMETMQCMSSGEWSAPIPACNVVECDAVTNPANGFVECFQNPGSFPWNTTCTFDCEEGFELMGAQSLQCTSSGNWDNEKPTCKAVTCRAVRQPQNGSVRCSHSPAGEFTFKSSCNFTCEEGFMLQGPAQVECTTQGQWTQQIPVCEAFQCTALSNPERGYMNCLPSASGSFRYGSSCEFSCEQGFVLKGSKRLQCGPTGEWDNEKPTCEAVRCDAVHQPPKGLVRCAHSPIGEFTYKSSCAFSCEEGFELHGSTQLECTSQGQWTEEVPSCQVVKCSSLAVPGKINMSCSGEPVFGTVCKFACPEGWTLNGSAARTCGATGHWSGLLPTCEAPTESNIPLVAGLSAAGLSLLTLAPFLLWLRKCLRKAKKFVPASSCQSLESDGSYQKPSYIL
human Thyroid Receptor alpha (THRa1), THRA (gene 7067), sequence (P10827 whole entry, looked up, the tested form may be a part): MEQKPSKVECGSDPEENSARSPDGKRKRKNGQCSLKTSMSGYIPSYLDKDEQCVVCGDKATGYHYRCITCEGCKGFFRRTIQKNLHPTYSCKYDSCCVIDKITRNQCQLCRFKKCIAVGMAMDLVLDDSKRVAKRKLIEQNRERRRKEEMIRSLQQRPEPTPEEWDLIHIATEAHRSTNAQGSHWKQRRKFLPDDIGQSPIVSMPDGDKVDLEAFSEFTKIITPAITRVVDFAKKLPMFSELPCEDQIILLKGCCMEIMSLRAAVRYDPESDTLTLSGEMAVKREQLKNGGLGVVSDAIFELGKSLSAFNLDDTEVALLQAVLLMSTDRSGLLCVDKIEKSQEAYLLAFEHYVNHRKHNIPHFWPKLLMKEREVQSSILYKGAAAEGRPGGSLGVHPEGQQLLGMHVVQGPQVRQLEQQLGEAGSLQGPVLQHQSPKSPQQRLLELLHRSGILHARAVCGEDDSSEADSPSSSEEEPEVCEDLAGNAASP
human Retinoic Acid Receptor gamma (RARg), RARG (gene 5916), sequence (P13631 whole entry, looked up, the tested form may be a part): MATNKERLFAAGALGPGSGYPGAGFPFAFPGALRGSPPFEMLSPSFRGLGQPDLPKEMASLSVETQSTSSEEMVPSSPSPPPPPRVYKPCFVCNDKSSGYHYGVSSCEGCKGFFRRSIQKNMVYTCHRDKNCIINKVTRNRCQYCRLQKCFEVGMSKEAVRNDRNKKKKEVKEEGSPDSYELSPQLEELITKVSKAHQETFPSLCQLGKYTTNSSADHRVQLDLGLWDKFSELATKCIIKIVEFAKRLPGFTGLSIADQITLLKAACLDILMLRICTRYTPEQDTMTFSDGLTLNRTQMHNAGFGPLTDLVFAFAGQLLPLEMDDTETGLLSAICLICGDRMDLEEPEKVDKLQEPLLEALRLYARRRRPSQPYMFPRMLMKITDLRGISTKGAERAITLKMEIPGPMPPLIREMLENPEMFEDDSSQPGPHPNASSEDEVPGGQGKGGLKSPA
Retinoic acid receptor RXR-alpha (Homo sapiens), sequence (P19793 whole entry, looked up, the tested form may be a part): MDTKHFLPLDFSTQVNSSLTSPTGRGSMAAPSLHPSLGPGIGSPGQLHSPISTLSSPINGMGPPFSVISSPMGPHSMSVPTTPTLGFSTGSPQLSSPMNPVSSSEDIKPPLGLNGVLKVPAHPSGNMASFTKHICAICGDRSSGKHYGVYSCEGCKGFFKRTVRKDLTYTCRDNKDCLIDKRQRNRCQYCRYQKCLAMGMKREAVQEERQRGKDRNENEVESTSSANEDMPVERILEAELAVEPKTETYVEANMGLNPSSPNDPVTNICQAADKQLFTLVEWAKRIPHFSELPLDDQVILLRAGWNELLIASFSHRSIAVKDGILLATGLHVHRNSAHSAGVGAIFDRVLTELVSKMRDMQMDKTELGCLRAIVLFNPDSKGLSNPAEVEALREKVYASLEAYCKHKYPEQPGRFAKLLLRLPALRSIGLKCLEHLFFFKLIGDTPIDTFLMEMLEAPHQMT
Retinoic acid receptor alpha (Homo sapiens), sequence (P10276 whole entry, looked up, the tested form may be a part): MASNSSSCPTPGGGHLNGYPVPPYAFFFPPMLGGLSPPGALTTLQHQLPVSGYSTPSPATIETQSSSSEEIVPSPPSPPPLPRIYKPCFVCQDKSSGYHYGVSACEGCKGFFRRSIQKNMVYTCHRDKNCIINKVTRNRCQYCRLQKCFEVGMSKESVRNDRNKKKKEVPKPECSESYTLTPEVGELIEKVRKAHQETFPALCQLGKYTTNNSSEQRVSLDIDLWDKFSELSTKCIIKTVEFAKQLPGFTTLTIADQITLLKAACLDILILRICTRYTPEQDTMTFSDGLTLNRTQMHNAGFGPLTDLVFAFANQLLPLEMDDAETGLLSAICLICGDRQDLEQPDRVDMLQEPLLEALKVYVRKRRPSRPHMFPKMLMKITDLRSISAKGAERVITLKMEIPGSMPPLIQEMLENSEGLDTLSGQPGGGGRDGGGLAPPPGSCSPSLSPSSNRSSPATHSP

OCCCC(F)(F)C(F)(F)C(F)(F)C(F)(F)C(F)(F)C(F)(F)C(F)(F)F
active: [1] 45.2 µM and 43.2 µM | [4] 45.1 µM and 52.9 µM | [5] 10.3 µM and 10.4 µM | [9] 42.3 µM | [10] 6.49 µM and 7.94 µM | [11] 23.3 µM and 48.9 µM | [12] 44.1 µM and 47.9 µM | [13] 30.8 µM and 44.4 µM | [14] 45.7 µM and 45.1 µM | [15] 44.1 µM and 36.1 µM
inactive: [2] | [3] | [6] | [7] | [8] | [9]

CCCCCCOC(=O)c1ccccc1O
inactive: [2] | [3] | [6] | [7] | [16] | [17] | [12]
active: [1] 37.6 µM and 43.5 µM | [4] 38.6 µM and 47 µM | [5] 35.3 µM and 40.9 µM | [11] 38.5 µM and 46.9 µM | [13] 41.9 µM and 38 µM | [14] 33.5 µM and 34.3 µM | [15] 37.4 µM and 43.7 µM

O=C(O)C(F)(F)C(F)(F)C(F)(F)C(F)(F)C(F)(F)C(F)(F)C(F)(F)C(F)(F)C(F)(F)C(F)(F)C(F)(F)C(F)(F)F
inactive: [1] | [2] | [3] | [4] | [18] | [19] | [6] | [7] | [8] | [16] | [17] | [9] | [10] | [20] | [11] | [12] | [13] | [14] | [15]
active: [1] 9.18 µM | [5] 20.6 µM and 6.79 µM

CC(C)(C)C(=O)CC(=O)C(F)(F)C(F)(F)C(F)(F)F
inactive: [1] | [2] | [3] | [4] | [18] | [19] | [6] | [7] | [8] | [16] | [17] | [10] | [11] | [12] | [13] | [14] | [15]
active: [5] 43.3 µM and 44.3 µM | [15] 30 µM

CCCCOCCOCCOC(=O)CCCCC(=O)OCCOCCOCCCC
active: [2] 37.7 µM
not listed: [9] | [16] | [18]
inactive: all other assays above

CCN(CC)c1ccc2c(C)cc(=O)oc2c1
active: [5] 30.6 µM | [6] 27.2 µM | [7] 3.63 µM | [10] 26.5 µM | [15] 31.3 µM
not listed: [8] | [16] | [18] | [19]
inactive: all other assays above
